About 83,000 compounds went through this panel and 20% of them were active in at least one assay; those are over-represented in the sample as a whole.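 Single-dose data. Exposure time 48 hours. Values below 10 considered active.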 Values without a mark were called inactive. Activity calls are given as the source filed them.
test system: MDA-MB-435 melanoma; assay: NCI-60 one-dose screen, 48 h (100 = growth as untreated, 0 = no growth, -100 = all killed); settings: 10 µM unless noted

Compound	growth
O=C(CCCCCCCCC(=O)Nc1cccc(C2=NCCN2)c1)Nc1cccc(C2=NCCN2)c1	99.2%
C[C@]12CC[C@@H]3c4ccc(O)cc4CC[C@H]3[C@@H]1C[C@H](O)C2	0.155% (active)
CCCCCCCCCCCCCC1=NCC[N+]1(CCO)Cc1ccccc1 (centres undefined)	-91.8% (active)
O=C1[C@@H](OS(=O)(=O)CC(F)(F)F)[C@H](c2ccc(F)cn2)N1c1cc2c3ccccc3ccc2c2ccccc12	30.5%
Cc1cc(O)cc(O)c1N=NC1=NCCS1	105%
CCN(CC)CC#CCOC(=O)[C@]1(C)CCC[C@]2(C)[C@H]3C[C@H]4C(C(C)C)=C[C@]3(CC[C@H]21)[C@@H]1C(=O)CCC(=O)[C@@H]14	74%
CC(=O)OCC1OC(OC2C(COC(C)=O)OC(OCCC[S-])C(OC(C)=O)C2OC(C)=O)C(OC(C)=O)C(OC(C)=O)C1OC(C)=O.[Au+].c1ccc(CN2[CH-]N(Cc3ccccc3)C(c3ccccc3)=C2c2ccccc2)cc1 (centres undefined)	18.9%
COc1cc(-c2cn(-c3ccc(Cl)c(Cl)c3)c(=O)[nH]2)cc(OC)c1OC	96.4%
NC(=O)c1ccc2nc3c(n2c1)C(=O)C(=O)c1ccccc1-3	-91.4% (active)
Nc1c(C(=O)Nc2ccccn2)sc2nc3c(cc12)CCCCCC3	-57.5% (active)
COc1cccc(NC(=O)Nc2ccc(Oc3ncnc4[nH]c(C)c(C)c34)cc2)c1	100%
CC(=O)Oc1c2c(nc3c1c1ccccc1n3Cc1ccccc1)-c1ccccc1C2	98.2%
CCOC(=O)C(=Cc1c(-c2ccccc2)[nH]c2ccccc12)C(=O)OCC	14.5%
CCOC(=O)c1c(C)nc2c(c1N)/C(=C/c1cccs1)C(=O)N2c1ccc(OC)cc1	59.9%
Cc1ccccc1NC(=O)c1sc2nc(C)c(C(C)O)cc2c1N (centres undefined)	1.71% (active)
C#CCN1C(=O)c2ccccc2N(CC#C)C12CCN(Cc1cn(CC(=O)Nc3ccccc3C(N)=O)nn1)CC2	91.9%
O=c1nc(-c2ccccc2)c2cc(-c3ccc(N4CCCC4)nc3)ccc2[nH]1	-1.96% (active)
CC(=O)ON1CCCC(P(=O)(OCOC(=O)C(C)(C)C)OCOC(=O)C(C)(C)C)C1=O (centres undefined)	27%
O=S(=O)(O)c1ccc(N=NSc2ccc3ccccc3c2)cc1	99.9%

Compound	growth
Cc1cccc(C)c1NCc1nnc(-c2ccco2)o1	103%
CC1(C)Cc2c(Br)c(Br)c(Br)c(OCC(O)CN3CCOCC3)c2O1 (centres undefined)	87.5%
S=c1ssnc1-c1cc2ccccc2o1	57%
CCCCCCCc1n(Cc2ccc3ccccc3c2)c2ccccc2[n+]1Cc1ccc2ccccc2c1	-92.3% (active)
Oc1c(CCl)cc(Cl)cc1Cc1cc(Cl)cc(Cc2cc(Cl)cc(CCl)c2O)c1O	44.1%
Cc1cnc(SCc2ccc(Cl)cc2Cl)nc1Nc1ccc(Cl)c(Cl)c1	104%
O=C(C[n+]1cccc2cc(Cl)ccc21)c1ccc2c(c1)CCCC2	10.8%
COc1ccc(/C=C(/C(=O)N2CCN(Cc3ccccc3)CC2)c2cc(OC)c(OC)c(OC)c2)cc1O	1.04% (active)
NC(=O)CN1C(=O)c2ccccc2C1=O	106%
O=C(Nc1nc2ccc(C(F)(F)F)cc2s1)c1cc(Cl)ccc1O	10.2%
C[C@@H]1C(=O)[C@@H]2C[C@@H](O)[C@@H](O)C[C@]2(C)[C@H]2CC[C@@]3(C)C(=C12)CC[C@@H]3[C@@](C)(O)[C@H](O)CCC(C)(C)O	108%
O=c1[nH]c(-c2cccc(F)c2)cc2cc(F)ccc12	-25.5% (active)
COCCOC(=O)COc1ccc(OC)cc1	89.8%
C=C(C)[C@@H]1CC[C@]2(C(=O)N3CCN(C)CC3)CC[C@]3(C)[C@H](CC[C@@H]4[C@@]5(C)C/C(=C/c6ccco6)C(=O)C(C)(C)[C@@H]5CC[C@]43C)[C@@H]12	72.8%
N#CCNc1ccc(C(=O)O)cc1	101%
OCCNc1nc(NCCO)nc(Nc2ccc(C3=NN(c4cc(Cl)cc(Cl)c4)C(c4ccc(Cl)cc4)C3)cc2)n1 (centres undefined)	-15.8% (active)
C=C1C(=O)O[C@H]2[C@H]1CC/C(COC(=O)NCc1nc3ccccc3[nH]1)=C\CC[C@@]1(C)O[C@@H]21	63.1%
Cc1cccc(C)c1NCc1nnc(-c2ccc(O)cc2)o1	99.1%

test system: SW-620 colon; assay: as above; settings: 10 µM unless noted

Compound	growth
O=C(CCCCCCCCC(=O)Nc1cccc(C2=NCCN2)c1)Nc1cccc(C2=NCCN2)c1	97.1%
C[C@]12CC[C@@H]3c4ccc(O)cc4CC[C@H]3[C@@H]1C[C@H](O)C2	33.9%
CCCCCCCCCCCCCC1=NCC[N+]1(CCO)Cc1ccccc1 (centres undefined)	-78.2% (active)
O=C1[C@@H](OS(=O)(=O)CC(F)(F)F)[C@H](c2ccc(F)cn2)N1c1cc2c3ccccc3ccc2c2ccccc12	47.6%
Cc1cc(O)cc(O)c1N=NC1=NCCS1	111%
CCN(CC)CC#CCOC(=O)[C@]1(C)CCC[C@]2(C)[C@H]3C[C@H]4C(C(C)C)=C[C@]3(CC[C@H]21)[C@@H]1C(=O)CCC(=O)[C@@H]14	55.1%
CC(=O)OCC1OC(OC2C(COC(C)=O)OC(OCCC[S-])C(OC(C)=O)C2OC(C)=O)C(OC(C)=O)C(OC(C)=O)C1OC(C)=O.[Au+].c1ccc(CN2[CH-]N(Cc3ccccc3)C(c3ccccc3)=C2c2ccccc2)cc1 (centres undefined)	18.5%
COc1cc(-c2cn(-c3ccc(Cl)c(Cl)c3)c(=O)[nH]2)cc(OC)c1OC	109%
NC(=O)c1ccc2nc3c(n2c1)C(=O)C(=O)c1ccccc1-3	-50.4% (active)
Nc1c(C(=O)Nc2ccccn2)sc2nc3c(cc12)CCCCCC3	19%
COc1cccc(NC(=O)Nc2ccc(Oc3ncnc4[nH]c(C)c(C)c34)cc2)c1	81.7%
CC(=O)Oc1c2c(nc3c1c1ccccc1n3Cc1ccccc1)-c1ccccc1C2	98.8%
CCOC(=O)C(=Cc1c(-c2ccccc2)[nH]c2ccccc12)C(=O)OCC	53.5%
CCOC(=O)c1c(C)nc2c(c1N)/C(=C/c1cccs1)C(=O)N2c1ccc(OC)cc1	67.6%
Cc1ccccc1NC(=O)c1sc2nc(C)c(C(C)O)cc2c1N (centres undefined)	36.8%
C#CCN1C(=O)c2ccccc2N(CC#C)C12CCN(Cc1cn(CC(=O)Nc3ccccc3C(N)=O)nn1)CC2	94%
O=c1nc(-c2ccccc2)c2cc(-c3ccc(N4CCCC4)nc3)ccc2[nH]1	45.8%
CC(=O)ON1CCCC(P(=O)(OCOC(=O)C(C)(C)C)OCOC(=O)C(C)(C)C)C1=O (centres undefined)	16.5%
O=S(=O)(O)c1ccc(N=NSc2ccc3ccccc3c2)cc1	96.5%

Compound	growth
Cc1cccc(C)c1NCc1nnc(-c2ccco2)o1	93.8%
CC1(C)Cc2c(Br)c(Br)c(Br)c(OCC(O)CN3CCOCC3)c2O1 (centres undefined)	94.5%
S=c1ssnc1-c1cc2ccccc2o1	71.5%
CCCCCCCc1n(Cc2ccc3ccccc3c2)c2ccccc2[n+]1Cc1ccc2ccccc2c1	-80% (active)
Oc1c(CCl)cc(Cl)cc1Cc1cc(Cl)cc(Cc2cc(Cl)cc(CCl)c2O)c1O	25.5%
Cc1cnc(SCc2ccc(Cl)cc2Cl)nc1Nc1ccc(Cl)c(Cl)c1	102%
O=C(C[n+]1cccc2cc(Cl)ccc21)c1ccc2c(c1)CCCC2	35.6%
COc1ccc(/C=C(/C(=O)N2CCN(Cc3ccccc3)CC2)c2cc(OC)c(OC)c(OC)c2)cc1O	45.6%
NC(=O)CN1C(=O)c2ccccc2C1=O	103%
O=C(Nc1nc2ccc(C(F)(F)F)cc2s1)c1cc(Cl)ccc1O	12.8%
C[C@@H]1C(=O)[C@@H]2C[C@@H](O)[C@@H](O)C[C@]2(C)[C@H]2CC[C@@]3(C)C(=C12)CC[C@@H]3[C@@](C)(O)[C@H](O)CCC(C)(C)O	106%
O=c1[nH]c(-c2cccc(F)c2)cc2cc(F)ccc12	26.9%
COCCOC(=O)COc1ccc(OC)cc1	93.5%
C=C(C)[C@@H]1CC[C@]2(C(=O)N3CCN(C)CC3)CC[C@]3(C)[C@H](CC[C@@H]4[C@@]5(C)C/C(=C/c6ccco6)C(=O)C(C)(C)[C@@H]5CC[C@]43C)[C@@H]12	74%
N#CCNc1ccc(C(=O)O)cc1	103%
OCCNc1nc(NCCO)nc(Nc2ccc(C3=NN(c4cc(Cl)cc(Cl)c4)C(c4ccc(Cl)cc4)C3)cc2)n1 (centres undefined)	23.4%
C=C1C(=O)O[C@H]2[C@H]1CC/C(COC(=O)NCc1nc3ccccc3[nH]1)=C\CC[C@@]1(C)O[C@@H]21	25.2%
Cc1cccc(C)c1NCc1nnc(-c2ccc(O)cc2)o1	100%

Reference: PubChem BioAssay (NCI)
